The source of these data is PubChem BioAssay AID2253 (Southern Research Specialized Biocontainment Screening …, 2010).

Each structure is given as a SMILES string. The whole screen tested about 2,200 compounds, of which about 1,300 (59%) were called active. So high a share suggests a set chosen from earlier hits. A selection follows. Entries with a potency or affinity are not part of this list. Values without a mark were called inactive. How the calls were made is not given here.

The nature of the test: THP-1 cell cytotoxicity, dose response, cytotoxicity control for Salmonella PhoP regulon inhibitors, S. typhimurium screen hits (AID 2253). As to conditions: THP-1 viability, CellTiter-Glo luminescence, 72 h; series mostly up to 50 µM; viability: at the top concentration. For orientation: In ATP-based viability assays light output follows the ATP content of the culture.
Usually viability stands for a read-out of living cells in per cent, often relative to untreated cells. As for `CCCc1cc(=O)oc2cc(OCC(=O)N3CCc4ccccc43)ccc12`, the “viability” value is 96.1%.
In the case of `COc1cccc(-n2c(N)c(C(=O)Nc3c(C)n(C)n(-c4ccccc4)c3=O)c3nc4ccccc4nc32)c1`, the “viability” value was 87.9%.
For `CCn1c(SCc2ccc(F)cc2)nc2ccccc2c1=O`, the “viability” value was 86.5%.
Take `COc1cc(Cc2cc(N)nc(N)n2)cc(OC)c1OC`: the “viability” value is 82.9%.
Consider `Cn1c(N)c(C(=O)COC(=O)C2CCCCC2)c(=O)n(C)c1=O`, for which the “viability” value was 92.8%.
Regarding `CCC(OC(=O)C(NC(=O)c1ccccc1)c1ccccc1)C(=O)Nc1cc(C)on1` (configuration not stated), the “viability” value is 81.7%.
Then `O=C(N/N=C/c1coc2ccc(Cl)cc2c1=O)c1cc(O)cc(O)c1`, with 88.3%; and `O=C(NCCc1ccc(Cl)cc1)/C(=C/c1cccnc1)NC(=O)c1ccccc1`, with 82.7%.
Regarding `Cc1occc1C(=O)n1cnc2ccccc21`, the “viability” value was 83.7%.
Consider `O=c1[nH]c2ccccc2n1C1=CCCC1`, for which the “viability” value is 101%.
The same measure for `Cc1ccc2c(c1)cc(CN(Cc1ccc3c(c1)OCO3)C(=O)c1cnccn1)c1nnnn12`: 84.1%; for `COC(=O)c1sccc1N/N=C(\C)c1ccc(F)c(Cl)c1`: 105%.
The same measure for `CCOc1ccc(CSC(CC(=O)O)C(=O)O)cc1` (configuration not stated): 95.8%; for `CC(=O)N1C(=O)C2(C(C#N)=C(N)Oc3c2c(C)nn3-c2ccccc2)c2ccccc21` (configuration not stated): 85.7%.
The same measure for `O=C(NCc1ccc2c(c1)OCO2)c1ccc(-n2cnnn2)cc1`: 84.5%.
In the case of `Cc1cc(C)cc(NC(=O)CSc2nc3c(c(=O)[nH]2)CN(Cc2ccc(F)cc2)CC3)c1`, the “viability” value was 81.4% [at 25 µM].
The same measure for `Cn1cc(C(CC(=O)O)C(=O)O)c2ccccc21` (configuration not stated): 86%.
As to `c1ccc(OCCCN2CCCC2)cc1`, the “viability” value is 96.7%.
Then `CCOc1ccccc1OCC(=O)Nc1ccc(S(=O)(=O)Nc2nc(C)cc(C)n2)cc1`, with 89.7% [at 25 µM]; and `COCCNC(=O)c1ccccc1NS(=O)(=O)c1ccc(Br)s1`, with 87.3%; and `Cc1[nH]n(-c2ccccc2)c(=O)c1-c1ccc(Cl)cc1`, with 89.1%.
The same measure for `Cc1nn(-c2ccccc2)c(C)c1C(=O)OC/C(O)=C(\C#N)c1nc2ccccc2[nH]1`: 97.8%; for `C/C(=C\C(=O)OCCCCCCCCC(=O)O)C[C@@H]1OC[C@H](C[C@@H]2O[C@H]2[C@@H](C)[C@H](C)O)[C@@H](O)[C@H]1O`: 96.3%; for `Brc1ccc2cccnc2c1`: 88.6%.
`O=C1C2C3c4ccccc4C(c4ccccc43)C2C(=O)N1c1cccc2cccnc12` (configuration not stated): the “viability” value is 81%.
As to `CCc1cc2c(NCCC(=O)O)nc(C)nc2s1`, the “viability” value is 93%.
Take `c1ccc(Oc2cc(-c3ccccc3)ncn2)cc1`: the “viability” value is 82.3%.
Consider `CCOc1ccc(S(=O)(=O)Nc2ccc(C(=O)N/N=C/c3c(C)nn(-c4ccccc4)c3N3CCCC3)cc2)cc1`, for which the “viability” value was 80.5%.
Consider `Cc1cc(=O)[nH]c(N/N=C/c2c[nH]c3ccccc23)n1`, for which the “viability” value is 86.4%.
As to `COc1ccc(-c2cc(C(=O)O)[nH]n2)cc1OC`, the “viability” value is 99.8%.
The same measure for `Fc1ccc(-c2n[nH]c(=S)n2/N=C/c2c[nH]c3ccccc23)cc1`: 89.4%; for `Cn1cccc1C(=O)OCc1csc(-c2ccccc2)n1`: 92.6%.
The same measure for `N#CC1(C#N)COC23CCCCC2C1(C#N)C(=N)O3` (configuration not stated): 109%.
In the case of `O=C(NC(CO)Cc1ccc([N+](=O)[O-])cc1)C(Cl)Cl` (configuration not stated), the “viability” value was 82.4%.
Then `Cc1nc(C(=O)Nc2ccc(Cl)cc2)nn1-c1ccc([N+](=O)[O-])cc1`, with 80.2%; and `Cc1ccc(NC(=O)C2CC(=O)NC(N3CCCCC3)=N2)cc1Cl` (configuration not stated), with 97.1%.
Then `CCOC(=O)C1(S(=O)(=O)c2ccccc2)CCN(Cc2ccc(Cl)cc2)CC1`, with 101% [at 25 µM]; and `CCN(CC)C(=O)CP(=O)(c1ccccc1)c1ccccc1`, with 89.9%; and `CCn1c2ccccc2c2cc(NC(=O)C(C)Oc3ccccc3)ccc21` (configuration not stated), with 85.2%.
Then `O=C(CCNS(=O)(=O)c1cccc2nsnc12)NCc1cccs1`, with 96.8%; and `O=C(OCC1COc2ccccc2O1)c1ccccc1F` (configuration not stated), with 105%; and `CCC1C2CN(C(C)=O)CC=C2C(C#N)=C(N)C1(C#N)C#N` (configuration not stated), with 107%.
In the case of `O=C(CCCN1C(=O)CCC1=O)Nc1ccc2c(c1)OCCO2`, the “viability” value is 87.8%.
For `CCCNC(=O)CSc1nnc(C)s1`, the “viability” value is 103%.
The same measure for `CC(=O)Nc1cccc(OC(=O)c2ccoc2C)c1`: 104%; for `CO/N=C(/C(=O)N[C@@H]1C(=O)N2C(C(=O)O)=CCS[C@H]12)c1cnc(N)s1`: 111%; for `COc1ccc(-c2ccccc2)cc1NCc1ccccc1C`: 83.1%.
Then `CCOC(=O)Cc1ccc2sc(-c3ccccc3)nc2c1`, with 82.3%; and `COC(=O)Cc1c(C)nc2nc(NCc3ccc(Cl)cc3)[nH]n2c1=O`, with 92%; and `CC(C)NC(=O)CSc1nc(N)c(NC(=O)c2ccccc2F)c(=O)[nH]1`, with 101%.
Turning to `CN1c2ccccc2C(O)=C(C(=O)Nc2ccccc2)S1(=O)=O`, the “viability” value was 81.3%.
As to `O=C(O)CCCCCN1C(=O)c2ccc(C(=O)O)cc2C1=O`, the “viability” value was 92.1%.
Consider `CC(=O)N1N=C(c2ccco2)CC1c1ccc(Br)cc1` (configuration not stated), for which the “viability” value was 95.1%.
Then `CCOC(=O)CN(C)Cc1c[nH]c2ccccc12`, with 95.1%; and `O=C(c1ccccc1S(=O)(=O)NCc1ccccc1)N1CCCC1`, with 83.8%.
As for `CN(C)CCOC(=O)Cc1ccc(Cl)cc1`, the “viability” value was 106%.
The same measure for `O=C(c1cccnc1Nc1ccc2c(c1)CCC2)N1CCOCC1`: 87.5%.
